In the library only some 4.7% were active in any assay of this set; here they are far more common.
eIF4H inh = inhibitors of RNA binding by human eIF4H. Q15056. eIF4H fluorescence polarization binding assay. inhibition, % at 35 µM. 290,000 tested, 0.94% active;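 also: calls also rest on retests at 20 µM and on dose response follow-up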
PABP FP inh = PABP-poly(A) binding inhibition; 290,000 tested, 1% active; P11940; PABP-poly(A) RNA binding, fluorescence polarization; inhibition, % at 35 µM;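 also: calls also rest on retests at 20 µM and on dose response follow-up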
Target sequence (P11940 whole entry, looked up): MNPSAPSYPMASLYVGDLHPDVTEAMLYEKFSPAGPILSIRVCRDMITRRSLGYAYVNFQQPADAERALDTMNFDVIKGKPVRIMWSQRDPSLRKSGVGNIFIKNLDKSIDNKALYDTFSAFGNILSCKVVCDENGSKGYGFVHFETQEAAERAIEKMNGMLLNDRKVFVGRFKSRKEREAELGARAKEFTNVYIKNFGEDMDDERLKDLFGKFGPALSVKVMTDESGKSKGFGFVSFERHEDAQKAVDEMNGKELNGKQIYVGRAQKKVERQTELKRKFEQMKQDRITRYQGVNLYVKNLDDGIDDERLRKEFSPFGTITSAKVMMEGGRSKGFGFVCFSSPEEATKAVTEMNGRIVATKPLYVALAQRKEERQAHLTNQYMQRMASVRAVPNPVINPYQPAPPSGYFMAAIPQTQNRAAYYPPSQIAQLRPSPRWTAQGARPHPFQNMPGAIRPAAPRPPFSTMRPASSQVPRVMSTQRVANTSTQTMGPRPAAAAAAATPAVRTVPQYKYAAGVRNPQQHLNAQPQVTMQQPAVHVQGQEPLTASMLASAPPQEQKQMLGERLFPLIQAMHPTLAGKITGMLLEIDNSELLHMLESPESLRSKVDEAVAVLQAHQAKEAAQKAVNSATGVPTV
SUMO HTRF inh = blocks human SUMOylation mediated by UBC9 | P63279 | HTRF SUMOylation assay, SAE1/SAE2 + UBC9, in vitro | inhibition, % at 35 µM | 290,000 tested, 0.36% active | AID 2006; in the data active = inhibition above about 50%, passing the limit was not always enough; inconclusive = no clear call, values can overlap the other calls
ALR H2O2 inh = inhibitors of human sulfhydryl oxidase ALR | purified ALR, DTT oxidation, H2O2 HRP-luminol luminescence | inhibition, % (concentration not given with the values) | 290,000 tested, 3.8% active | AID 485317;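 active = mean replicate inhibition above about 79%, with every replicate also reaching it, limit read from the data; inconclusive = only one of the two criteria met; inactive = mean below limit and not every replicate reaching it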
PABP1 MLLE inh = blocks PAM2 peptide binding to the PABP1 MLLE domain; P11940; GST-MLLE / FITC-PAM2 fluorescence polarization; inhibition, % at 20 µM; 360,000 tested, 0.36% active; AID 588489; in the data active = inhibition above about 35%, passing the limit was not always enough;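 also: plate controls were DMSO wells with GST-MLLE for no effect and wells lacking GST-MLLE protein for full effect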
Efflux pump inh = antifungal efflux pump inhibition, Nile Red retention; AID 485275; inhibition, % at 10 µM; 330,000 tested, 0.44% active; S. cerevisiae Candida pump triplex;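 active = plate passing quality check with inhibition over a set limit, or well fluorescence over plate mean plus 4 SD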;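 also: Nile Red retained in pooled yeast measured as flow cytometry median fluorescence; 0% = buffer negative control and 100% = Enniatin B positive control; higher means more Nile Red kept so more efflux inhibition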
Numbers without * were called inactive. Unless noted, no rule for the calls is given here.

`O=c1cc(CO)oc(CN2CCN(c3cccc(C(F)(F)F)c3)CC2)c1O` gave eIF4H inh 11.9, PABP FP inh -1.8, SUMO HTRF inh -6.8, ALR H2O2 inh inconclusive, PABP1 MLLE inh 10.2 and Efflux pump inh 0.1.
`c1ccc2c(Cn3ccnc3)cccc2c1` gave eIF4H inh 4.5, PABP FP inh -0.5, SUMO HTRF inh -4.7, ALR H2O2 inh -7.6, PABP1 MLLE inh -2.2 and Efflux pump inh 0.0.
CCCC(c1nnnn1CCOC)N(Cc1cc2cc(C)c(C)cc2[nH]c1=O)CC1CCCO1 (configuration not stated) was read as eIF4H inh -4.9, PABP FP inh 4.8, SUMO HTRF inh 1.9, ALR H2O2 inh 99.3*, PABP1 MLLE inh -13.7 and Efflux pump inh 0.1.
Screening O=C(Nc1cc(S(=O)(=O)Nc2ccc(Cl)cc2)ccc1N1CCCCC1)c1ccc(F)cc1Cl returned eIF4H inh 8.0, PABP FP inh 10.8, SUMO HTRF inh -4.6, ALR H2O2 inh -17.3, PABP1 MLLE inh 42.6* and Efflux pump inh 0.0.
`COc1cc(/C=C2\SC(=Nc3ccccc3)NC2=O)cc(Cl)c1O` gave eIF4H inh inconclusive, PABP FP inh inconclusive, SUMO HTRF inh -17.2, ALR H2O2 inh 56.0, PABP1 MLLE inh -148.8 and Efflux pump inh 0.1.
NC(=O)NC(=O)COC(=O)/C=C/c1cccs1 was read as eIF4H inh -0.7, PABP FP inh -13.5, SUMO HTRF inh 7.4, ALR H2O2 inh 3.8, PABP1 MLLE inh -0.7 and Efflux pump inh 0.3.
`O=C(CC1SC(=O)NC1=O)Oc1ccc(/C=N/NC(=O)c2ccccc2O)cc1` (configuration not stated) gave eIF4H inh -0.7, PABP FP inh 24.5, SUMO HTRF inh 15.3, ALR H2O2 inh 99.0*, PABP1 MLLE inh 28.5 and Efflux pump inh 0.0.
For Cc1ccc(Cl)cc1NC(=S)N1CCCCCC1 the results were eIF4H inh 6.7, PABP FP inh 2.3, SUMO HTRF inh -8.6, ALR H2O2 inh -12.5, PABP1 MLLE inh -88.1 and Efflux pump inh -0.1.
`O=c1c2ccccc2ncn1-c1ccc([N+](=O)[O-])cc1Cl` gave eIF4H inh -1.0, PABP FP inh -4.6, SUMO HTRF inh 1.2, ALR H2O2 inh -14.1, PABP1 MLLE inh -7.3 and Efflux pump inh 0.0.
For CN1C=CC=C/C1=C1\SC(=S)N(c2ccccc2)C1=O the results were eIF4H inh -2.9, PABP FP inh 5.8, SUMO HTRF inh -9.1, ALR H2O2 inh 98.8*, PABP1 MLLE inh 22.6 and Efflux pump inh 0.0.
Cc1ncc(N=Nc2ccc(F)cc2)c(-c2ccc(Cl)cc2)n1 was read as eIF4H inh 0.4, PABP FP inh -4.4, SUMO HTRF inh 0.4, ALR H2O2 inh -13.7, PABP1 MLLE inh 5.1 and Efflux pump inh 0.0.
c1ccc2c(c1)CCCN2c1nc2ccccc2n2cnnc12 was read as eIF4H inh 80.4*, PABP FP inh 82.4*, SUMO HTRF inh 10.6, ALR H2O2 inh -4.3, PABP1 MLLE inh -50.9 and Efflux pump inh -0.1.
Cc1cc(C)n2nc(SCc3cc(=O)oc4ccc5ccccc5c34)nc2n1 was read as eIF4H inh 28.6, PABP FP inh 12.9, SUMO HTRF inh 21.1, ALR H2O2 inh -20.7, PABP1 MLLE inh 40.2* and Efflux pump inh -0.1.
Screening O=C(CSCc1cccc(Br)c1)NC1CC1 returned eIF4H inh -1.2, PABP FP inh -3.1, SUMO HTRF inh -7.8, ALR H2O2 inh 98.0*, PABP1 MLLE inh 13.1 and Efflux pump inh 0.3.
CCCCC(=Nc1ccc(N)cc1)C1=C(O)C(C(=O)OC)C(C)(C)CC1=O (configuration not stated) was read as eIF4H inh 42.4*, PABP FP inh 58.9*, SUMO HTRF inh 36.4, ALR H2O2 inh 9.1, PABP1 MLLE inh 7.8 and Efflux pump inh 0.1.
For COc1ccc(N2CCN(c3ccc4nnc(CCC(=O)Nc5ccc(C)cc5)n4n3)CC2)cc1 the results were eIF4H inh -19.0, PABP FP inh -4.6, SUMO HTRF inh -11.6, ALR H2O2 inh 91.7*, PABP1 MLLE inh -2.6 and Efflux pump inh -0.1.
`COc1ccc(NC2CCCN(C(=O)CCc3ccncc3)C2)cc1OC` (configuration not stated) gave eIF4H inh 1.4, PABP FP inh 3.0, SUMO HTRF inh -5.9, ALR H2O2 inh 95.0*, PABP1 MLLE inh 5.8 and Efflux pump inh -0.2.
Screening CCn1c(N)[n+](CC(=O)Nc2ccc(SC(F)F)cc2)c2ccccc21 returned eIF4H inh -9.7, PABP FP inh -12.4, SUMO HTRF inh 15.1, ALR H2O2 inh 88.7*, PABP1 MLLE inh 29.6 and Efflux pump inh -0.1.
For CC(C)c1ccc(NC2CCCN(C(=O)CN3CCOC3=O)C2)cc1 (configuration not stated) the results were eIF4H inh -6.9, PABP FP inh -5.1, SUMO HTRF inh -9.6, ALR H2O2 inh 71.9, PABP1 MLLE inh 6.2 and Efflux pump inh 0.1.
For COc1cc(C(=O)OCc2cccc(OC)c2OC)ccc1OCC(=O)N1CCOCC1 the results were ALR H2O2 inh -20.3, PABP1 MLLE inh 1.5 and Efflux pump inh 0.0.
For CC(=O)c1c(N2CCN(C)CC2)nc(=S)n(Cc2ccccc2)c1C the results were eIF4H inh 40.7, PABP FP inh 1.8, SUMO HTRF inh -3.2, ALR H2O2 inh -1.6, PABP1 MLLE inh 22.5 and Efflux pump inh 0.0.
`Cc1nc(NS(=O)(=O)c2ccccc2)sc1NC(=O)Nc1ccc(Cl)cc1` gave eIF4H inh -2.5, PABP FP inh 18.4, SUMO HTRF inh -6.4, ALR H2O2 inh 73.6, PABP1 MLLE inh 20.1 and Efflux pump inh 0.0.
For Cn1c(=O)c2c(nc3n2CC(O)CN3c2ccc(O)cc2)n(C)c1=O (configuration not stated) the results were eIF4H inh -5.3, PABP FP inh -2.8, SUMO HTRF inh 7.5, ALR H2O2 inh 99.3*, PABP1 MLLE inh -3.4 and Efflux pump inh -0.2.
For COc1cccc(NC(=O)CCCn2c(=S)[nH]c3ccccc3c2=O)c1 the results were eIF4H inh -4.8, PABP FP inh 1.2, SUMO HTRF inh 18.1, ALR H2O2 inh 83.1*, PABP1 MLLE inh -62.9 and Efflux pump inh 0.0.
O=C1C=C(C2OC(CO)C(O)C2O)C(=O)N1 (configuration not stated) was read as PABP1 MLLE inh 42.7*.
For CC(Cc1ccccc1)NC(=O)CCNNC(=O)c1ccncc1 (configuration not stated) the results were PABP1 MLLE inh -0.7.
O=[N+]([O-])c1ccc(Cl)c2c1C1C=CCC1C(c1ccccn1)N2 (configuration not stated) was read as eIF4H inh 104.1, PABP FP inh 52.5, SUMO HTRF inh 22.3, ALR H2O2 inh -19.9, PABP1 MLLE inh 3.2 and Efflux pump inh 0.1.
For Cc1nc2ccccc2n1CC(=O)c1ccc(O)c(O)c1 the results were ALR H2O2 inh 98.3*, PABP1 MLLE inh 4.1 and Efflux pump inh -0.1.
Screening CN(C)c1cccc(C(=O)NC2CCCCCC2)c1 returned eIF4H inh -0.6, PABP FP inh 7.4, SUMO HTRF inh 12.2, ALR H2O2 inh 94.2*, PABP1 MLLE inh 8.2 and Efflux pump inh 0.2.
Screening O=C(O)c1cc(O)ccc1NC(=O)c1cccc2ccccc12 returned eIF4H inh 3.0, PABP FP inh 2.4, SUMO HTRF inh 13.0, ALR H2O2 inh 95.5*, PABP1 MLLE inh -4.9 and Efflux pump inh 0.0.
